Test results reported in PubChem BioAssay (NCATS).
Results filed as inconclusive are left out. Entries that show only a call come without a potency. A number with no mark means an inactive call. Activity calls are given as the source filed them. Calls follow the shape of the dose curve; as a rule, active = well fitted cell-killing curve with a large enough effect; inconclusive = small, poorly fitted or top-dose-only effect, or effect the other way; inactive = no such curve, though single readings can be large or run the other way.

assay: Viability qHTS for spleen associated tyrosine kinase inhibitor (SYKi) naive MV4-11 cells (AID 1963823); settings: MV4-11 AML viability, CellTiter-Glo luminescence, 72 h; series mostly up to 45 µM; also: nearly all actives have a fitted effect of over 40% in size
In short: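 SYK inhibitor-naive MV4-11 cells, 500 per well, exposed to compounds for 72 hr at 37 C, 5% CO2. Viability read as CellTiter-Glo luminescence after 10 min at room temperature.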
Potency is read from the fitted curve at half-maximal effect.

Row | SMILES | Potency | viability (% of control)
1 | O=C1c2c(O[C@@H]3O[C@H](CO)[C@@H](O)[C@H](O)[C@H]3O)cc(O)cc2OC1(O)Cc1ccc(O)cc1 (some centres undefined) | 2 µM (active) | –
2 | CC(=O)CC1CCC(C(C)C(=O)OCC(O)CO)O1 (centres undefined) | inactive | –
3 | C=C1/C(=C/C=C2\CCC[C@@]3(C)C2CCC3[C@H](C)/C=C/[C@@H](O)C2CC2)C[C@@H](O)C[C@@H]1O (some centres undefined) | inactive | –
4 | C[C@@H]1O[C@@H](O[C@H]2[C@H](O[C@H]3CC[C@@]4(C)C(CC[C@]5(C)C4CC=C4[C@@H]6CC(C)(C)CC[C@]6(C(=O)O[C@@H]6OC[C@H](O)[C@H](O)[C@H]6O[C@@H]6O[C@@H](C)[C@H](O[C@@H]7O[C@H](CO)[C@@H](O)[C@H](O)[C@H]7O)[C@H](O)[C@H]6O)[C@H](O)C[C@]45C)C3(C)C)O[C@H](CO)[C@@H](O[C@@H]3OC[C@@H](O)[C@H](O)[C@H]3O)[C@@H]2O)[C@H](O)[C@H](O)[C@H]1O (some centres undefined) | – | 79.8% [at 9.25 µM]
5 | Cc1ccc(OC[C@H](O)[C@H](C)NC(C)C)c2c1CCC2 | inactive | –
6 | C=C1C[C@]23C[C@H]1CC[C@H]2[C@@]12CC[C@H](O)[C@@](C)(C(=O)O1)[C@H]2[C@@H]3C(=O)O | inactive | –
7 | CC(=O)OCC1OC(O[C@H]2CC[C@]34C[C@]35CC(O)[C@]3(C)[C@@H]([C@H](C)CC/C=C(\C)C(=O)O)C(O)C[C@@]3(C)C5CC[C@H]4C2(C)C)C(O)C(O)C1OC1OCC(O)C(O)C1O (some centres undefined) | – | 62.3% [at 9.25 µM]
8 | COc1cc2c(cc1O)[C@H](c1ccc(O[C@@H]3O[C@H](CO)[C@@H](O)[C@H](O)[C@H]3O)c(OC)c1)[C@@H](CO)[C@](O)(CO)C2 | inactive | –
9 | COc1c2cc(c(O)c1OC)-c1cc(ccc1O)CCC(O)CCCC2 (centres undefined) | 12.8 µM (active) | –
10 | C=C(COC(=O)CC(C)C)C1Cc2cc(C(C)=O)ccc2O1 (centres undefined) | inactive | –
11 | CC1=CCC[C@@H]2[C@@](C)(CCc3ccoc3)[C@H](C(=O)O)CC[C@@]12C | 2.86 µM (active) | –
12 | COc1cc2c(cc1OC)/C(=C/c1ccc(O)cc1)C(=O)N2 | 8.2 µM (active) | –
13 | Cc1ccc2nc(NC(=O)CSc3nc4c(c(=O)n3-c3ccc(F)cc3)SCC4)sc2c1 | inactive | –
14 | COc1ccc2c(c1)C[C@H](C(=O)Nc1ccc(-c3cn[nH]c3)cc1OCCN(C)C)CO2 | 0.651 µM (active) | –
15 | O=C(O)c1cc2cccc([N+](=O)[O-])c2[nH]1 | inactive | –
16 | C=C(C)[C@@H]1CC[C@]2(C)CC[C@]3(C)C(CCC4[C@@]5(C)CC[C@H](O)C(C)(C)C5CC[C@]43C)C12 (some centres undefined) | inactive | –
17 | C/C=C/C=C/C=C/C(=O)OC1C=C2C(O)OC(=O)[C@]2(O)[C@@]2(C)CCCC(C)(C)[C@H]12 (some centres undefined) | 6.32 µM (active) | –
18 | C=C1CCC2C(C)(C(=O)O)CCCC2(C)C1CCC1=CCOC1=O (centres undefined) | inactive | –
19 | CCCCC1CCC(c2nc(-c3ccncc3)no2)CC1 (centres undefined) | inactive | –
